Bioassay records: PubChem, National Center for Advancing Translational Sciences (NCATS)
In the library only some 10% were active in any assay of this set; here they are far more common.
BAZ2B inh: qHTS Assay for Inhibitors of BAZ2B; AID 504333, 2011; AlphaScreen BAZ2B-H3K14Ac peptide displacement; Potency, µM (titrated, usually from 114 µM), inactives show at the top dose activity change, negative = inhibition, most hits filed as inhibitors; Bromodomain adjacent to zinc finger domain protein 2B (Homo sapiens), Q9UIF8; 360,000 tested, 4.4% active; note: % is set by controls: 0 for no effect and ±100 for the full control effect; nearly all actives have a fitted effect of over 60% in size
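AlphaScreen displacement of biotin-H3(5-23)K14Ac peptide (50 nM final) from BAZ2B (50 nM final) in PBS pH 7.4, 0.01% Tween-20; complex preformed 30 min RT, then compounds (top 110 uM) 30 min RT, beads 20 min dark.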
G9a inh: qHTS Assay for Inhibitors of Histone Lysine Methyltransferase G9a; Histone-lysine N-methyltransferase EHMT2 (Homo sapiens), Q96KQ7; G9a H3K9 monomethylation, AlphaScreen, 2 h; AID 504332, 2011; 350,000 tested, 8.8% active; Potency, µM (doses to about 102 µM), for the others: at the top dose activity, negative = inhibition, actives largely listed as inhibitors; note: % is set by controls: 0 for no effect and ±100 for the full control effect; nearly all actives have a fitted effect of over 75% in size
Target sequence (Q96KQ7 913-1193 limits assumed): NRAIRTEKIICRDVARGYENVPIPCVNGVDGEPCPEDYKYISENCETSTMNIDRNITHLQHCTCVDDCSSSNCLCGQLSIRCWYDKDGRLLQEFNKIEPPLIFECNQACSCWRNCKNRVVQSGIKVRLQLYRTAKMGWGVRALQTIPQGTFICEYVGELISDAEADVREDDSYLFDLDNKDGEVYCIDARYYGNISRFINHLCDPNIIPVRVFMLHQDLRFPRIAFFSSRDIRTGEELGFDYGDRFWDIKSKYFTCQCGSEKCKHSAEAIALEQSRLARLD
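Readings reflect AlphaScreen signal from monomethyl-H3K9 antibody detection. HMT at 20 nM; substrate b-H3K9 500 nM; cofactor SAM 20 uM; 2 h RT reaction; compounds tested as titrations in qHTS with 15 min preincubation.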
L3MBTL1 inh: qHTS Assay for the Inhibitors of L3MBTL1. Lethal(3)malignant brain tumor-like protein 1 (Homo sapiens), Q9Y468. AlphaScreen L3MBTL1–H3K9me1 peptide binding. Potency, µM (doses to about 57.1 µM), without a hit: top-dose activity, negative = inhibition, actives largely listed as inhibitors. 230,000 tested, 0.66% active. AID 485360, 2010; note: % is set by controls: 0 for no effect and ±100 for the full control effect; nearly all actives have a fitted effect of over 60% in size
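L3MBTL1 50 nM + b-AHA-H3(1-15)K9me1 75 nM, 30 min RT; compound added, 30 min RT; streptavidin donor/Ni-chelate acceptor beads 10 ug/mL each final, 30 min RT dark; AlphaScreen read.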
JMJD2A Tudor inh: qHTS Assay for Inhibitors of JMJD2A-Tudor Domain. Lysine-specific demethylase 4A (Homo sapiens), O75164. AlphaScreen JMJD2A-Tudor / H3K4me3 peptide binding. Potency, µM (doses to about 114 µM), for inactives: at the highest dose activity change, negative = inhibition, hits mostly inhibitors. 390,000 tested, 4.4% active. AID 504339, 2011; note: % is set by controls: 0 for no effect and ±100 for the full control effect; nearly all actives have a fitted effect of over 50% in size
GLS inhibitor: qHTS for Inhibitors of Glutaminase (GLS); Potency, µM (titrated, usually from 45.5 µM), for the others: at the top dose activity change, negative = inhibition, most hits filed as inhibitors; AID 624170, 2012; 410,000 tested, 0.21% active; GLS enzymatic activity, qHTS titration; Glutaminase kidney isoform, mitochondrial (Homo sapiens), O94925; note: % is set by controls: 0 for no effect and ±100 for the full control effect
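Assay buffer: 45 mM KH2PO4 pH 8.2, 0.02% Tween-20. hKGA acts on L-glutamine (1 mM solution added); product glutamate is reported by an oxidase/peroxidase Amplex Red coupling, with fluorescence taken at baseline and 30 min.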
HP1b binding inh: HTS for Inhibitors of HP1-beta Chromodomain Interactions with Methylated Histone Tails | Chromobox protein homolog 1 (Homo sapiens), P83916 | AlphaScreen HP1-beta / biotin-H3K9me3 peptide binding | Potency, µM (series often up to 114 µM), inactives show at the highest dose activity change, negative = inhibition, hits mostly inhibitors | 390,000 tested, 0.56% active; note: nearly all actives have a fitted effect of over 70% in size
Target sequence (P83916 whole entry, looked up): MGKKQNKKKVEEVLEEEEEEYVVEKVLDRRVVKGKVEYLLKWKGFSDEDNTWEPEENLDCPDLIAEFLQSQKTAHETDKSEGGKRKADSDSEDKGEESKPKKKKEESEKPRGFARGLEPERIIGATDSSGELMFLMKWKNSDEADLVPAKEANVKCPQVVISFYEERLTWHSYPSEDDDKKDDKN
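Compound inhibition of the preformed complex between 50 nM HP1-beta and 50 nM biotinylated H3K9me3 peptide was read by AlphaScreen. Buffer was PBS pH 7.4 with 0.01% Tween-20. Incubations ran 30 min at room temperature, with 10 ug/mL donor/acceptor beads.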
* marks the source's active call; other numbers are inactive results; ? = inconclusive; / = not tested or not shown; [ ] = dose if it differs, or a comment. Calls come from the whole dose curve; as a rule, active = well fitted curve in the direction sought with a large enough effect; inconclusive = small, poorly fitted or top-dose-only effect, or another doubt; inactive = no such curve, though single readings can be large; an effect the other way counts as inactive or inconclusive. Potency is the fitted concentration of half-maximal effect.

SMILES | BAZ2B inh | G9a inh | L3MBTL1 inh | JMJD2A Tudor inh | GLS inhibitor | HP1b binding inh
Oc1cc2c(cc1O)[C@H]1c3ccc(O)c(O)c3OC[C@@]1(O)C2 | 35µM* | -147%[12.7 µM] | 35µM* | 1.3µM* | ? | ?
CCn1c2c(c(=O)n3ncc(C(=O)N4CCN(c5ccc(Cl)cc5)CC4)c13)CN(Cc1ccc(OC)cc1)CC2 | -32% | -6%[59 µM] | / | -28% | 8% | 8%[57 µM]
Cc1nn(C(=O)c2ccc(Cl)cc2)c(C)c1S(=O)(=O)N1CCCCCC1 | 9% | 21%[59 µM] | / | 37% | 26% | 26%[57 µM]
O=C(Nc1ccc(Cl)cc1F)C1CC(=O)N(Cc2ccco2)C1 (stereo not given) | 7% | 56µM* | 1% | -13% | 2% | 22%
O=C(Nc1ccc(OCc2cc(=O)n3ccccc3n2)cc1)c1ccccc1Cl | 6% | -22%[59 µM] | / | -36% | -23% | 22%[57 µM]
Cc1csc(SCC(=O)NC(=O)NC2CCCC2)n1 | -6% | 45µM* | 4% | -15% | 0% | 36%
Cc1ccc(NC(=O)CN2CCN(C(=O)c3ccco3)CC2)cc1S(=O)(=O)N(C)C | / | / | / | 6.3µM* | -3% | ?
N#Cc1ccsc1NC(=O)C1CCN(C(=O)c2ccc(Cl)cc2)CC1 | -34% | 50µM* | 5% | -17% | -1% | 20%
O=C(O)CCn1c2ccccc2c2nc3ccccc3nc21 | 11% | / | 5% | -4% | 13% | 45%
CC(C)c1nc2ccc(C(=O)NCc3ccc(F)cc3)cc2o1 | 2% | 2%[59 µM] | / | -12% | 3% | 1%[57 µM]
NC(=O)/C=C\C(=O)Nc1cccc(C(F)(F)F)c1 | -8% | 10µM* | -3% | -12% | 8% | 16%
O=C1CCC(=O)N1CO | / | -21%[12.7 µM] | / | / | 0% | /
Cc1ncc(CO)c(/C=N/NC(=O)c2cc3c(s2)CCCC3)c1O | 50µM* | 11%[12.7 µM] | ? | 56µM* | 0% | 15%
COc1ccc(CN2C[C@H](C)[C@@H](CC(=O)NCc3ccccc3)C2=O)cc1 | 1%[57.1 µM] | 50µM* | 3% | -10% | 5% | 4%
CCc1ccccc1NC(=O)CN(Cc1ccccc1)S(=O)(=O)c1ccc2nc(C)sc2c1 | -3% | 4%[59 µM] | / | 5% | 1% | 31%
O=c1oc2ccccc2c(O)c1C=Nc1cccnc1 | -23% | 50µM* | -4% | ? | -17% | -12%
CCN(CC)CC(=O)Nc1cccc2c1C(=O)c1ccccc1C2=O | -27% | ? | / | -20% | -9% | -3%
c1ccc(C(c2ccccc2)N2CCN(Cc3nc(-c4cnccn4)no3)CC2)cc1 | -22% | ? | -9% | -11% | 2% | 43%
COc1ccccc1NCC(=O)N/N=C/C=C/c1ccccc1 | ? | 28µM* | -13% | ? | 8% | -11%
Cc1ccn2c(Nc3c(C)cccc3C)c(-c3ccc(Cl)s3)nc2c1 | 5.6µM* | 7.1µM* | / | ? | 0% | ?
Cc1ccc2c(CC(=O)N3CCN(c4cccc(Cl)c4)CC3)coc2c1C | -35% | -44%[59 µM] | / | -24% | -1% | -1%
O=c1[nH]cnc2c1ncn2[C@@H]1C[C@@H](O)[C@H](CO)O1 | 4% | 12% | / | -7% | 5% | 19%
Cc1cc(N2CCC(C)CC2)nc2ccc(NC(=O)CCC(=O)N3CCN(c4ccccc4F)CC3)cc12 | -2% | -2%[59 µM] | / | 7% | 0% | 26%
CCN(CC)S(=O)(=O)c1cc(-c2onc(C)c2C)ccc1OC | 0% | 11%[59 µM] | / | 2% | 1% | 50%
COC(=O)c1sc(=S)n(-c2ccccc2OC)c1N | -6% | 35µM* | -10% | 44% | 10% | 15%
SMILES | BAZ2B inh | G9a inh | L3MBTL1 inh | JMJD2A Tudor inh | GLS inhibitor | HP1b binding inh
CCOC(=O)c1c(NC(=O)CSc2nnc(CNc3ccc(F)cc3)o2)sc(C(C)=O)c1C | 50µM* | 33%[2.33 µM] | / | -35% | 1% | 28%
COc1ccccc1NC(=O)C1=C(C)Nc2nc(SCc3ccccc3)nn2C1c1cccs1 (stereo not given) | 0% | ? | / | -9% | 8% | 26%
Cc1ccc2c(c1C)NC(C)CC2C (stereo not given) | ? | 14µM* | -7% | -8%[11.4 µM] | -13% | -13%
COc1ccc(-c2nnn3c2nc(NCCc2ccc(OC)c(OC)c2)c2ccccc23)cc1 | 1% | -1%[59 µM] | / | -2% | 0% | 54%
COc1cccc(-c2cc(C(=O)Nc3cc(Cl)ccc3O)on2)c1 | ? | 13µM* | / | ? | -10% | -1%
COc1ccc(-n2c(=O)c3c(c4cc(OC)ccc4n3C)n(Cc3c(F)cccc3Cl)c2=O)cc1 | -10% | ? | / | -11% | -6% | 39%
CCOC(=O)C1=C(C)NC2=C(C(=O)c3ccccc32)C1c1ccc(O)cc1 (stereo not given) | ? | ? | -12% | ? | 12% | -24%
CC1=NN(c2ccccc2)C(=O)/C1=C\c1cc(C)n(-c2cccnc2)c1C | ? | -45% | -10% | -12% | 7% | 11%
Cc1cc(C)n(CC(C)C(=O)O)n1 (stereo not given) | 79µM* | / | -2% | -13% | 18% | 8%
COc1ccc(C(=O)NCC(c2cccnc2)N2CCc3ccccc3C2)cc1OC (stereo not given) | 5µM* | 4.5µM* | / | 32µM* | -1% | -21%
Cc1occc(=O)c1OCc1ccccc1 | ? | 14% | -13% | -6% | 3% | 25%
Cc1ccc(-n2c(=O)c3cccnc3n2CC(=O)Nc2cccc(C)c2C)cc1 | -2% | ? | / | -9% | -5% | 34%
CN(C(=O)CSc1nnc(COc2ccccc2)o1)c1ccccc1 | 79µM* | -23%[59 µM] | / | -25% | 8% | 31%
CC(C)(C)c1ccc(-c2nc(S(=O)(=O)c3ccccc3)c(N3CCOCC3)o2)cc1 | ? | ? | / | ? | -6% | -12%
COc1ccc(NC(c2ccccc2)c2ccncc2)cc1 (stereo not given) | 71µM* | 7.1µM* | / | 45µM* | -1% | 8%
COc1ccc(/C=C/C(=O)Nc2ccc(-n3nncc3-c3ccc(OC)c(OC)c3)cc2)cc1OC | -3% | 50µM* | -7% | -11% | 7% | 22%
COc1ccccc1CNc1ccc(-c2nc(C)no2)cc1[N+](=O)[O-] | -2% | -26%[59 µM] | / | -6% | -4% | 52%
